The list is not random: actives were taken first. Their share in the collection is about 0.53%.
USP1 inh = blocks the human USP1/UAF1 deubiquitinase complex | O94782 | recombinant USP1/UAF1, Ub-Rhodamine cleavage fluorescence | Potency, µM (series often up to 57.1 µM), for the others: at the highest dose activity change, negative = inhibition, usual class: inhibitors | 390,000 compounds, 0.23% hits | AID 743255; also: potency is read from the fitted curve at half-maximal effect; nearly all actives have a fitted effect of over 60% in size
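Step one: compound is pinned into 1nM USP1/UAF1 in HEPES pH 7.8 buffer with TCEP. Step two: 15 min room-temperature incubation. Step three: Ub-Rho (150nM final) starts cleavage, tracked by fluorescence over six one-minute reads.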
Tb PGK inh = T. brucei PGK inhibition; P07378; PGK/GAPDH coupled, Kinase-Glo luminescence, 60 min; Potency, µM (highest dose often 57.5 µM), without a hit: at the top dose activity change, negative = inhibition, hits mostly inhibitors; 380,000 compounds, 0.043% hits; also: potency is read from the fitted curve at half-maximal effect; nearly all actives have a fitted effect of over 60% in size
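Recombinant glycosomal PGK reaction used 1,3-bisphosphoglycerate generated in-well by GAPDH (100nM final) in 100mM TEA pH 7.6, 5mM MgCl2, 0.01% Tween-20. After 60 minutes at room temperature, ATP was read by Kinase-Glo Plus luminescence end-point.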
GLS inhibitor = inhibitors of human glutaminase (GLS); O94925; GLS enzymatic activity, qHTS titration; Potency, µM (titrated, usually from 45.5 µM), inactives show at the highest dose activity change, negative = inhibition, usual class: inhibitors; 410,000 compounds, 0.21% hits; also: potency is read from the fitted curve at half-maximal effect
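Enzyme dispensed in phosphate buffer (45 mM, pH 8.2, 0.02% Tween-20), compounds pinned in, then 1 mM L-glutamine solution and the glutamate oxidase–HRP–Amplex Red mix added; fluorescence read immediately and again after 30 min at room temperature.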
PI4K2A block = blocks human PI4K2A kinase activity | Q9BTU6 | purified PI4K2A, ADP-Glo luminescence, 1 h; active compounds read low | activity change, negative = inhibition, % at 76.9 µM | 420,000 compounds, 0.13% hits | AID 1346378; in the data active = activity change below about -50%; inconclusive = mostly about -30% to -49%;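 also: -100% = wells without enzyme as full effect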
Target sequence (Q9BTU6 whole entry, looked up): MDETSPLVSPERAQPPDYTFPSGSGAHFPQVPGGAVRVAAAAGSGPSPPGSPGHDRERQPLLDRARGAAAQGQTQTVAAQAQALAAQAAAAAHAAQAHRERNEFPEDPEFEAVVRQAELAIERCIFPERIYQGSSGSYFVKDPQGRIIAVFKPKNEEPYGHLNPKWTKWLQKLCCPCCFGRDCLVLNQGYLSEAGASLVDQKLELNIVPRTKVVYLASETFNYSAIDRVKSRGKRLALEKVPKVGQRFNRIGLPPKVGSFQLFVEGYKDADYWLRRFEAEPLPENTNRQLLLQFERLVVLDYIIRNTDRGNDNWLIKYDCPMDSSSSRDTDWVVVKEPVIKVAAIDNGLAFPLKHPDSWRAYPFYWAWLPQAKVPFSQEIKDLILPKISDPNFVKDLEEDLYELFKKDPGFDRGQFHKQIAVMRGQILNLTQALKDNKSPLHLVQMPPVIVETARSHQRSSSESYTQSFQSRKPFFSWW
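PI4K2A activity was measured by ADP-Glo luminescence: enzyme (4 ug/mL stock) and phosphatidylinositol (1.2 mM stock) in Tris pH 7.5/MgCl2/EGTA/Triton X-100 buffer were reacted with ATP (300 microM stock) for one hour at ambient temperature.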
* = called active by the depositor. Unless noted, calls follow the shape of the dose curve; as a rule, active = well fitted curve in the direction sought with a large enough effect; inconclusive = small, poorly fitted or top-dose-only effect, or another doubt; inactive = no such curve, though single readings can be large; an effect the other way counts as inactive or inconclusive. Unless noted, % is scaled to controls: 0 for no effect and ±100 for the full control effect.

What do the screens show for `O=C1/C(=C/c2cccc([N+](=O)[O-])c2)Oc2cc(O)ccc21`?
USP1 inh: -24%; Tb PGK inh: 12%; GLS inhibitor: 0%; PI4K2A block: 5

How did O=C1C=C(Nc2ccc(O)cc2)C(=O)c2ccccc21 do in these assays?
USP1 inh: -27%; Tb PGK inh: inconclusive; GLS inhibitor: inconclusive; PI4K2A block: -56*

How did CC1(C)O[C@@H]2C[C@H]3[C@@H]4CCC5=CC(=O)C=C[C@]5(C)[C@H]4C(O)C[C@]3(C)[C@]2(C(=O)CO)O1 (stereo partly specified) do in these assays?
GLS inhibitor: -8%

How did O=C(N/N=C/c1cccc(F)c1)c1cc(-c2ccco2)nc2ccccc12 do in these assays?
USP1 inh: inconclusive; Tb PGK inh: inconclusive; GLS inhibitor: 13µM*; PI4K2A block: inconclusive

What do the screens show for `O=C(Nc1cccc2c(=O)cc(-c3nn[nH]n3)oc12)c1ccc(OCCCCc2ccccc2)cc1`?
GLS inhibitor: -14%; PI4K2A block: 0

Results for CCCCCCc1c(C)c2c(cc(C)c3c(C)coc32)oc1=O ?
USP1 inh: -5%; Tb PGK inh: inactive; GLS inhibitor: -4%; PI4K2A block: 3

Results for CCN(CC)c1ccc(/C=C/C(=O)C2C(=O)C=C(C)OC2=O)cc1 (stereo unspecified) ?
USP1 inh: 4.5µM*; Tb PGK inh: 4%; GLS inhibitor: 32%; PI4K2A block: 3

Results for CCOc1ccccc1N1CCN(C(=O)c2cc(-c3cc(OC)ccc3OC)nc3ccccc23)CC1 ?
USP1 inh: 16µM*; Tb PGK inh: 6%; GLS inhibitor: 4%; PI4K2A block: -2

How did Cn1nnnc1SCC1=C(C(=O)O)N2C(=O)[C@@H](NC(=O)[C@H](O)c3ccccc3)[C@H]2SC1 do in these assays?
USP1 inh: 4%; Tb PGK inh: inconclusive; GLS inhibitor: 10µM*; PI4K2A block: -13

How did CCC(C)C1OC2(C=CC1C)CC1CC(C/C=C(\C)C(OC3CC(OC)C(OC4CC(OC)C(NC(C)=O)C(C)O4)C(C)O3)C(C)/C=C/C=C3\COC4C(O)C(C)=CC(C(=O)O1)C34O)O2 (stereo unspecified) (tested in a mixture with another compound) do in these assays?
GLS inhibitor: -2%

What do the screens show for `O=S(=O)(O)c1cccc2c(N=Nc3ccc(O)c4ncccc34)cccc12`?
USP1 inh: inconclusive; Tb PGK inh: inconclusive; GLS inhibitor: 8.9µM*; PI4K2A block: -23

Results for CCOc1cc(CNc2ccc(O)cc2)ccc1OCc1ccc(Cl)cc1Cl ?
USP1 inh: 8.9µM*; Tb PGK inh: -30%; GLS inhibitor: -12%; PI4K2A block: inconclusive

What do the screens show for `O=S(=O)(c1ccc2ccccc2c1)N1CCOCC1`?
USP1 inh: 1%; Tb PGK inh: -10%; GLS inhibitor: -2%; PI4K2A block: -3

How did Cc1ccc(S(=O)(=O)c2c(C)cc(C)nc2Cl)c(C)c1 do in these assays?
USP1 inh: -10%; Tb PGK inh: -9%; GLS inhibitor: 13µM*; PI4K2A block: 0

Results for O=Cc1c(Sc2ccccc2)nc2ccccn2c1=O ?
USP1 inh: -10%; Tb PGK inh: 0%; GLS inhibitor: inconclusive; PI4K2A block: 3

What do the screens show for `COc1cc(/C=N/NC(=O)CC2C(=O)NN=C2C)ccc1O` (stereo unspecified)?
USP1 inh: -12%; Tb PGK inh: -4%; GLS inhibitor: 21%; PI4K2A block: 3

Results for COc1ccc(CCN2C(=S)NC3CC2(C)Oc2ccc([N+](=O)[O-])cc23)cc1OC (stereo unspecified) ?
USP1 inh: 0%; Tb PGK inh: -1%; GLS inhibitor: 10µM*; PI4K2A block: -5

Results for CC1=C[C@@H](O)CC(C)(C)[C@@H]1/C=C/C(C)=C/C=C/C(C)=C/C=C/C=C(C)/C=C/C=C(C)/C=C/C1=C(C)C[C@H](O)CC1(C)C ?
GLS inhibitor: -13%

Results for Cc1cc(-c2ccccc2)nc2c(Br)c(C(=O)O)nn12 ?
USP1 inh: inconclusive; Tb PGK inh: -3%; GLS inhibitor: 16µM*; PI4K2A block: -4

What do the screens show for `CCOC(=O)N1CCN(c2c(F)cc3[nH]c(=S)[nH]c3c2Br)CC1`?
USP1 inh: -5%; Tb PGK inh: 1%; GLS inhibitor: 7.1µM*; PI4K2A block: -7

Results for CCOc1ccc(NC(=O)/C(C#N)=C\c2ccc(N3CCCC3)c(C)c2)cc1 ?
USP1 inh: 22µM*; Tb PGK inh: inactive; GLS inhibitor: -17%; PI4K2A block: 3

What do the screens show for `O=C(COC(=O)c1ccccc1C(=O)c1ccccc1)Nc1cccc([N+](=O)[O-])c1`?
USP1 inh: -6%; Tb PGK inh: -3%; GLS inhibitor: -2%; PI4K2A block: 6

How did COc1ccc(-n2nc(CCC(=O)N(C)O)cc2-c2ccc(Cl)cc2)cc1 do in these assays?
PI4K2A block: 1

Results for Cc1ccc2nc(N3C(=O)C(O)=C(C(=O)c4ccc(C)o4)C3c3ccco3)sc2c1 (stereo unspecified) ?
USP1 inh: -21%; Tb PGK inh: inactive; GLS inhibitor: inconclusive; PI4K2A block: -6

What do the screens show for `O=c1ccc(NS(=O)(=O)c2ccc(Cl)cc2)cn1Cc1ccc(Cl)c(Cl)c1`?
USP1 inh: -14%; Tb PGK inh: -6%; GLS inhibitor: 27%; PI4K2A block: -59*

What do the screens show for `CCN(CC)c1ccc(/C=C2\CCC(/C=N/NC(=O)c3ccc(=O)n(C)c3)=C2N2CCOCC2)cc1`?
USP1 inh: inconclusive; Tb PGK inh: 13%; GLS inhibitor: 7.1µM*; PI4K2A block: 6

How did Cc1cc(C)c(S(=O)(=O)/N=C2\C=C(Nc3ccc(C(=O)O)cc3)C(=O)c3ccccc32)c(C)c1 do in these assays?
USP1 inh: 14µM*; Tb PGK inh: -24%; GLS inhibitor: inconclusive; PI4K2A block: inconclusive

What do the screens show for `O=c1/c(=C\c2cc([N+](=O)[O-])cc([N+](=O)[O-])c2O)sc2nc3ccccc3n12`?
USP1 inh: inconclusive; Tb PGK inh: inconclusive; GLS inhibitor: inconclusive; PI4K2A block: -5

What do the screens show for `Cc1cc(C)c(S(=O)(=O)/N=C2/C=C(SCC(=O)O)C(=O)c3ccccc32)cc1C`?
USP1 inh: 25µM*; Tb PGK inh: -6%; GLS inhibitor: -17%; PI4K2A block: -53*

What do the screens show for `Oc1ccc(N=Cc2ccc(O)c(O)c2)cc1`?
USP1 inh: 7.9µM*; Tb PGK inh: -6%; GLS inhibitor: inconclusive; PI4K2A block: -28

Results for CCCCOc1cc(=O)[nH]c(=O)[nH]1 ?
USP1 inh: -15%; Tb PGK inh: -1%; GLS inhibitor: 3%; PI4K2A block: -51*

How did COc1ccccc1NC(=O)c1sc2nc(C)c(C(=O)Nc3ccc(C)cc3C)c(-c3ccc(C)o3)c2c1N do in these assays?
USP1 inh: 32µM*; Tb PGK inh: -6%; GLS inhibitor: -3%; PI4K2A block: -2

Results for O=C(O)C(O)c1ccccc1 (stereo unspecified) ?
USP1 inh: -8%; Tb PGK inh: -1%; GLS inhibitor: 5%; PI4K2A block: 7

What do the screens show for `CC(=O)OCC(=O)[C@@]1(O)[C@H](C)C[C@H]2C3C[C@H](F)C4=CC(=O)C=CC4(C)C3[C@@H](O)CC21C` (stereo partly specified)?
GLS inhibitor: -1%
